This is part of a sample that, as a whole, favours compounds with a hit. Of some 79,000 tested, about 15% had one in any assay. Active and inactive are the calls of the source. Rule as the data show it: active = growth inhibition above about 70%; inactive = the rest.
Experiments:
[1] = NCI Yeast Anticancer Drug Screen. Data for the rad50 strain (AID 155);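 also: 0% = growth of vehicle-only cultures of the same strain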; details: S. cerevisiae rad50 strain growth inhibition, active compounds read high
How it was run: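 DNA repair mutant yeast, compound exposure, growth read-out; inhibition is taken relative to vehicle.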

[2] = NCI Yeast Anticancer Drug Screen. Data for the mec2-1 strain (AID 157); details: S. cerevisiae mec2-1 strain, active compounds read high
How it was run: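 Cells of the genetically defined mec2-1 yeast strain are incubated with test compound. Inhibition of growth is calculated against vehicle-treated controls.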

[3] = NCI Yeast Anticancer Drug Screen. Data for the sgs1 mgt1 strain (AID 161);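 also: 0% = growth of cultures given vehicle only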; details: S. cerevisiae sgs1 mgt1 strain, active compounds read high
How it was run: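 Inhibition of yeast growth, normalised to vehicle-treated controls, is reported for a strain bearing genetic alterations in DNA damage repair.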

[4] = NCI Yeast Anticancer Drug Screen. Data for the cln2 rad14 strain (AID 165);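 also: 0% = growth equal to vehicle treated cultures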; details: S. cerevisiae cln2 rad14 strain, active compounds read high
How it was run: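 The screen exposed genetically defined yeast (cln2 rad14) to test compounds and scored growth inhibition relative to vehicle-treated controls.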

[5] = NCI Yeast Anticancer Drug Screen. Data for the bub3 strain (AID 167); details: S. cerevisiae bub3 mutant strain, active compounds read high
How it was run: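 In this screen, a yeast mutant lacking normal mitotic checkpoint function is challenged with compound. Relative growth versus vehicle gives the inhibition value.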

[6] = NCI Yeast Anticancer Drug Screen. Data for the mlh1 rad18 strain (AID 175); details: S. cerevisiae mlh1 rad18 strain growth inhibition, active compounds read high
How it was run: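 Compound-treated yeast growth, normalised to vehicle controls. Strain bears defined DNA repair mutations.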

[7] = at 5.0 µM (retest, dose inferred, filed as 0.5)
[8] = at 50.0 µM (retest, dose inferred, filed as 5.0)

Measured: growth inhibition

CCc1ccc(-c2ccccc2)cc1
active: [4]; at 50.0 µM 76.9%
inactive: [1]; [7] 1% | [1]; [8] 1% | [1]; at 50.0 µM 9.45% | [2]; [7] -1% | [2]; [8] 6% | [2]; at 50.0 µM -2.95% | [3]; [7] -1% | [3]; [8] -2% | [3]; at 50.0 µM -3.9% | [4]; [7] -7% | [4]; [8] 6% | [5]; [7] 9% | [5]; [8] 10% | [5]; at 50.0 µM 9.05% | [6]; [7] 0% | [6]; [8] 4% | [6]; at 50.0 µM 8.75%

CC1CN(CC(O)c2ccc(Br)cc2)CC(C)O1 (configuration not stated)
inactive: [1]; [7] 13% | [1]; [8] 30% | [1]; at 50.0 µM 58.5% | [2]; [7] 6% | [2]; [8] 28% | [2]; at 50.0 µM 34.2% | [3]; [7] 8% | [3]; [8] 56% | [3]; at 50.0 µM 66.5% | [4]; [7] 8% | [4]; [8] 46% | [4]; at 50.0 µM 68.7% | [5]; [7] 12% | [5]; [8] 48% | [5]; at 50.0 µM 54.6% | [6]; [7] 29% | [6]; [8] 61% | [6]; at 50.0 µM 41.8%

CN(C)CC(C)(C)/C(=N\Nc1ccccc1)c1ccccc1
inactive: [1]; [7] 6% | [1]; at 50.0 µM 5.6% | [2]; [7] 3% | [2]; at 50.0 µM -5.2% | [3]; [7] 51% | [3]; at 50.0 µM 4.55% | [4]; [7] 25% | [4]; [8] 62% | [4]; at 50.0 µM 38.9% | [5]; [7] 30% | [6]; [7] 22% | [6]; at 50.0 µM 33%
active: [1]; [8] 82% | [2]; [8] 86% | [3]; [8] 95% | [5]; [8] 93% | [5]; at 50.0 µM 98% | [6]; [8] 80%

C=C1C(=O)OC2C1CC1OC2C(C)CCC/C(C)=C\CCC1(C)O (configuration not stated)
active: [1]; at 50.0 µM 92.5% | [2]; at 50.0 µM 92.8% | [3]; at 50.0 µM 94.1% | [4]; at 50.0 µM 91.8% | [5]; at 50.0 µM 92.4% | [6]; at 50.0 µM 92.6%
inactive: [1]; [7] 2% | [1]; [8] 8% | [2]; [7] 2% | [2]; [8] 25% | [3]; [7] 2% | [3]; [8] 34% | [4]; [7] -6% | [4]; [8] -8% | [5]; [7] -1% | [5]; [8] 8% | [6]; [7] 1% | [6]; [8] 20%

OCC(O)C(O)C(O)C(O)C(O)C(/C=N/Nc1ccccc1)=N/Nc1ccccc1 (configuration not stated)
inactive: [1]; [7] -1% | [1]; at 50.0 µM 55.2% | [2]; [7] -2% | [2]; at 50.0 µM 29.2% | [3]; [7] 0% | [3]; [8] 50% | [3]; at 50.0 µM 35.2% | [4]; [7] 0% | [4]; at 50.0 µM 31.1% | [5]; [7] 18% | [5]; at 50.0 µM 56% | [6]; [7] 8% | [6]; at 50.0 µM 66.1%
active: [1]; [8] 81% | [2]; [8] 95% | [4]; [8] 71% | [5]; [8] 95% | [6]; [8] 92%

CCN(CC)CCOC(=O)Cc1cccc2c(=O)cc(-c3cccs3)oc12
inactive: [1]; [7] 18% | [1]; [8] 17% | [1]; at 50.0 µM 18.7% | [2]; [7] 9% | [2]; [8] 16% | [2]; at 50.0 µM -9.35% | [3]; [7] 14% | [3]; [8] 18% | [3]; at 50.0 µM -16.4% | [4]; [7] 17% | [4]; [8] 17% | [4]; at 50.0 µM 8.25% | [5]; [7] 4% | [5]; [8] 14% | [5]; at 50.0 µM -20.6% | [6]; [7] 10% | [6]; [8] 16% | [6]; at 50.0 µM -36%

COc1ccc(NC(=O)CCC(=O)CC(=O)c2ccncc2)cc1
inactive: [1]; [7] -9% | [1]; [8] 3% | [1]; at 50.0 µM 3.5% | [2]; [7] 4% | [2]; [8] -2% | [2]; at 50.0 µM -8.65% | [3]; [7] 2% | [3]; [8] -9% | [3]; at 50.0 µM -6.25% | [4]; [7] -5% | [4]; [8] 2% | [4]; at 50.0 µM 41.2% | [5]; [7] -2% | [5]; [8] 1% | [5]; at 50.0 µM 3.25% | [6]; [7] -1% | [6]; [8] -5% | [6]; at 50.0 µM -14.6%

CN(C)c1cccc(F)c1C(=O)NC(=O)Nc1ccc(Cl)cc1
active: [1]; at 50.0 µM 79.7% | [2]; at 50.0 µM 75.7% | [3]; at 50.0 µM 85.9% | [4]; at 50.0 µM 72% | [5]; at 50.0 µM 83% | [6]; at 50.0 µM 91.5%
inactive: [1]; [7] 2% | [1]; [8] 3% | [2]; [7] 1% | [2]; [8] 4% | [3]; [7] 0% | [3]; [8] 7% | [4]; [7] 51% | [4]; [8] -2% | [5]; [7] 1% | [5]; [8] 11% | [6]; [7] 17% | [6]; [8] -2%

Clc1ccc2oc(N3CCCCC3)nc2c1
inactive: [1]; [7] 4% | [1]; [8] 7% | [2]; [7] -3% | [2]; [8] -3% | [3]; [7] 2% | [3]; [8] 6% | [4]; [7] 2% | [4]; [8] 6% | [5]; [7] 8% | [5]; [8] 15% | [6]; [7] 4% | [6]; [8] 11%
active: [1]; at 50.0 µM 98.8% | [2]; at 50.0 µM 99.2% | [3]; at 50.0 µM 99% | [4]; at 50.0 µM 98.2% | [5]; at 50.0 µM 99.2% | [6]; at 50.0 µM 98.7%
